KKLEB tox – reduces viability of KKLEB cystic fibrosis airway cells; KKLEB CF airway cells viability, ATPlite luminescence, overnight; stronger effect = lower value; cells stimulated with P. aeruginosa culture filtrate; activity change (cytotoxicity), % at 5 µM; hit rate 0.36% among 360,000; AID 602141;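 active means corrected activity change at or below -50% at 5 µM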
CF NFkB inh – blocks PAF-induced NF-kB reporter in cystic fibrosis cells; hit rate 0.86% among 360,000; KKLEB NF-kB-GFP reporter, GFP fluorescence overnight; inhibition, % at 5 µM;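 active means at least 50% inhibition at 5 µM, scaled per plate between neutral and stimulator controls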;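 further: PAF is a Pseudomonas aeruginosa culture filtrate used as stimulus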
Peg3 promoter – inhibitors of Peg3 promoter; HeLa PEG-Prom luciferase reporter, luminescence, overnight; inhibition, % at 20 µM; hit rate 1.7% among 360,000;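 active means inhibition of at least 50% at 20 µM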
HIF-2a block – HIF-2a inhibition; 786-0 RCC cells HIF-2a reporter, luciferase luminescence, overnight; inhibition, % at 18.8 µM; hit rate 0.72% among 360,000; AID 624352;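 active means inhibition of the luminescence signal of 40% or more relative to plate controls, in a single-dose primary screen at 18.75 µM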
MITF TRPM1 inh – MITF TRPM1 promoter inhibition in SK-MEL-5 cells | inhibition, % at 12.5 µM | AID 488899 | hit rate 0.83% among 330,000 | SK-MEL-5 TRPM1 promoter luciferase, 24 h;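 active means mean inhibition across replicates of 60% or more, whatever share of single replicates reaches that level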
ABHD5 PLIN5 PPI – blocks binding of human ABHD5 to perilipin-5. inhibition, % at 4 µM. Split G. princeps luciferase complementation, luminescence, 4 h. Q00G26+Q8WTS1. hit rate 0.78% among 360,000;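 active means inhibition above the mean inhibition across every tested compound plus 3 SD, cut at about 22% in these data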
Target sequence (Q00G26 whole entry, looked up): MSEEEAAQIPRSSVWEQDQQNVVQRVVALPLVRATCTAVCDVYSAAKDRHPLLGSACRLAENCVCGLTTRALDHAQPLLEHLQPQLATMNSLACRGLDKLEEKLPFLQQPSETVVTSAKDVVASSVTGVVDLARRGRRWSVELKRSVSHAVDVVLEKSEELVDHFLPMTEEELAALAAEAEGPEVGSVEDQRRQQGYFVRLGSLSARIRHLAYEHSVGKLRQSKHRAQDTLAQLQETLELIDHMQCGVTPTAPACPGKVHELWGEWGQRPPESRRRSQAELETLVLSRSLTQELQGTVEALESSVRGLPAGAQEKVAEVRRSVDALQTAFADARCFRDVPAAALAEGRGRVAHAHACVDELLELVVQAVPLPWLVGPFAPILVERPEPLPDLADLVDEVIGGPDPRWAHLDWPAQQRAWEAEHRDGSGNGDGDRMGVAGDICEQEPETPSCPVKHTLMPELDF
Target sequence (Q8WTS1 whole entry, looked up): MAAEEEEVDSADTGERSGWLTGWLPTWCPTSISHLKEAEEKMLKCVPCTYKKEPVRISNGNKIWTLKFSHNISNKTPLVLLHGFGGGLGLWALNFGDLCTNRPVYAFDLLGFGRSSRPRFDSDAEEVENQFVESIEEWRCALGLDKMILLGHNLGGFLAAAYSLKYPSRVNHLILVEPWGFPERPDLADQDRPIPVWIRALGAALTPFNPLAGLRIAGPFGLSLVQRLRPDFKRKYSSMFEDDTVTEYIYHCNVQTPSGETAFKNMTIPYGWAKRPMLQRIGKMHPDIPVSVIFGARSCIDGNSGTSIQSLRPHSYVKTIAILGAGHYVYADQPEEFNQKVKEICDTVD
Large screens that a line does not name were inactive. Shown are actives, neighbours in structure and some others; about 3.1% of the full set was active somewhere.

CN(CC(=O)NC1CCCCC1)S(=O)(=O)c1ccc(Cl)cc1	Peg3 promoter 91
Cc1cccc(N=Nc2ccc(O)c3ncccc23)c1	MITF TRPM1 inh 71
CC(=O)Nc1ccc(C=NNC(=O)c2ccc(NS(=O)(=O)c3cccs3)cc2)cc1	Peg3 promoter 100
O=C1CSC(c2ccccc2[N+](=O)[O-])N1CCc1ccccc1 (centres undefined)	none
O=C(CCl)N1c2ccccc2Oc2ccc3ccccc3c21	MITF TRPM1 inh 88.4
CC(C)(C)C1(C)OC(=O)C(=Cc2ccc(OCC(=O)Nc3ccccc3)cc2)C(=O)O1 (centres undefined)	none
Cc1ccc2c(C)nc(Nc3nc(CSc4nc5ccccc5[nH]4)cc(=O)[nH]3)nc2c1	KKLEB tox -58, CF NFkB inh 99, Peg3 promoter 109, MITF TRPM1 inh 80
CCN(CC)C(=O)[C@H]1C[C@H](CC(=O)NC/C=C(\C)CCC=C(C)C)C(=O)N2CCc3c([nH]c4cc(CCC(=O)N(C)C)ccc34)[C@]12C	none
CCCCCCNC(=O)O[C@H]1Cn2c(=O)n(CCCCCC)c(=O)n2[C@@H]2CN(S(=O)(=O)c3ccc(C)cc3)C[C@]12O	none (no result: MITF TRPM1 inh)
CCCCn1c(N)c(-c2nc3ccccc3s2)c2c([N+](=O)[O-])nn(CC)c(=O)c21	KKLEB tox -54.9
CC1CCC(NC(=O)C(NC(=O)c2ccccc2)C(C)C)CC1 (centres undefined)	none
C#CCn1c(=NC(=O)c2ccc(S(=O)(=O)N3CCc4ccccc4C3)cc2)sc2cc(S(N)(=O)=O)ccc21	KKLEB tox -52.6, CF NFkB inh 52.2, Peg3 promoter 102.7, MITF TRPM1 inh 90.4
CCN(CC)Cc1ccc(NC(=O)c2sc3cc(Cl)ccc3c2Cl)cc1	Peg3 promoter 105
CCCc1[nH]nc2c1C(c1ccccc1OC)C(C#N)=C(N)O2 (centres undefined)	none
O=C(NNc1ccc(Cl)nn1)c1ccc(Cl)cc1	none
CCCCOc1ccc(Br)cc1CSC(=N)N	Peg3 promoter 105.0
Cc1ccc(S(=O)(=O)NCCNC(=O)c2ccc(C)nc2)cc1	none
CC1CCN(Cc2c(C(=O)N/N=C/c3ccccc3O)nnn2-c2nonc2N)CC1	Peg3 promoter 66.3
CC(=O)Oc1ccccc1Cn1c(C)c(C(=O)NCc2ccc(F)cc2)sc1=O	none (no result: MITF TRPM1 inh)
COc1ccc2c(c1)C(=O)C(=O)N2CCS(=O)(=O)c1ccccc1	none
CCOc1cc(C2NC(=O)NC2=O)ccc1O (centres undefined)	none
COc1ccc(-n2c(=S)[nH]c3cc(C(=O)NCc4ccco4)ccc3c2=O)cc1OC	none
CC1=NNC(=O)c2ccccc2O1	none
OC(c1cc(-c2cccc(Cl)c2)nc2ccccc12)C1CCCCN1 (centres undefined)	Peg3 promoter 103.9, MITF TRPM1 inh 98.5
Cc1cccc(NC(=O)Nc2c(C)[nH]c(=O)[nH]c2=O)c1C	none
Cc1cc(C)c2c(=O)n(CC(=O)NCCCN3CCOCC3)sc2n1	ABHD5 PLIN5 PPI 50 (no result: MITF TRPM1 inh)
COc1ccc2nc(N=NC3=C(O)CC(C)(C)CC3=O)sc2c1	MITF TRPM1 inh 64
CC(=O)N1CCN(C(=O)c2cccc(S(=O)(=O)N3c4ccccc4CC3C)c2)CC1 (centres undefined)	none
CCOC(=O)c1c(-c2ccccc2)oc2ccc(OCC(O)CNCCN(C)C)cc12 (centres undefined)	Peg3 promoter 100, MITF TRPM1 inh 66
C[C@@]12C(=O)Nc3cc(Cl)ccc3C(=O)N1[C@H]1c3ccccc3OC[C@@H]1[C@@H]2c1ccccc1	none
COc1ccc(C(=O)NCC(=O)OCC(=O)NC2CCCCCC2)cc1OC	none
Cc1ccc(C23CC4CC(CC(CN)(C4)C2)C3)cc1	Peg3 promoter 103
O=C(Nc1ncccc1O)c1ccc2c(c1)OCCO2	none
O=C(NNc1c2ccccc2nc2ccccc12)c1ccc(O)cc1O	none
CCOc1ccc(/C=C/c2[nH]c(=O)[nH]c(=O)c2[N+](=O)[O-])cc1	none
CSc1ncccc1C(=O)OCC(=O)c1cccs1	none
Cc1ccc2[nH]c(=O)c(CN(CC3CCCO3)S(=O)(=O)c3c(C)ccc4nsnc34)cc2c1 (centres undefined)	none
C=CC[n+]1c(/C=C2\C=Cc3cc(C)ccc3N2CC)ccc2ccccc21	MITF TRPM1 inh 78
Cc1ccccc1N1C(=O)CC(c2c[nH]c3ccccc23)C1=O (centres undefined)	none
COc1ccccc1NC(=O)CCCCCN1C(=O)c2cccc([N+](=O)[O-])c2C1=O	none
CCN1CCN(c2ccc(NC(=O)c3ccc(Cl)c(S(=O)(=O)N4CCCC4)c3)cc2)CC1	none
NCC12CC3CC(C1)CC(c1ccc(Br)cc1)(C3)C2	Peg3 promoter 104
Cc1cc(N/N=C/c2ccc(O)c(C)c2O)nc(-c2ccccc2O)n1	KKLEB tox -102, CF NFkB inh 104, Peg3 promoter 69
CCc1nc2ccc(C(=O)NC3CCN(Cc4ccccc4)CC3)cn2c1N(CC)Cc1cccc(Br)c1	Peg3 promoter 94 (no result: MITF TRPM1 inh)
COc1ccc(C2c3ccc4ccccc4c3Oc3ncn(CCN4CCOCC4)c(=N)c32)cc1 (centres undefined)	Peg3 promoter 102.1, MITF TRPM1 inh 77.4
COc1ccc(-c2ccc(CN3C(C)C(=O)N(Cc4cn(CCC5OCCO5)nn4)CCS3(=O)=O)cc2)cc1 (centres undefined)	none (no result: MITF TRPM1 inh)
O=C(/C=C\c1ccccc1)NCC(=O)N/N=C/c1ccc(O)cc1O	MITF TRPM1 inh 67.3
Cc1c(C(=O)N/N=C/c2ccc(Cl)cc2)[nH]c2ccc(Cl)cc12	CF NFkB inh 61.5
COc1cc(/C=N/N=C2/NC(=O)C(CC(=O)O)S2)ccc1OCc1ccc(Cl)cc1 (centres undefined)	none
NC(=O)c1ccccc1N	none (no result: MITF TRPM1 inh)
Oc1c(C(c2ccccc2Cl)N2CCCC2)ccc2cccnc12 (centres undefined)	MITF TRPM1 inh 75
O=c1ccsn1Cc1ccccc1	ABHD5 PLIN5 PPI 82
COc1ccc(N2CCOCC2)c(NC(=O)COc2cccc(C)c2C)c1	none
O=C(Cc1ccccc1[N+](=O)[O-])N/N=C/c1cccnc1	none
COC(=O)C1=C(C)N(Cc2ccccc2)C(=NCc2ccccc2)N[C@H]1c1cccc(C(F)(F)F)c1	Peg3 promoter 99, MITF TRPM1 inh 89
Clc1ccc(C2=C3CCCCn4c(-c5ccccc5)c[n+](c43)C2)cc1	none
COc1ccc(C(C(=O)Nc2ccc3c(c2)OCCO3)n2c(=O)c(-c3cc4ccccc4[nH]3)nc3ccccc32)cc1 (centres undefined)	none (no result: KKLEB tox, CF NFkB inh, Peg3 promoter, MITF TRPM1 inh)
COc1ccc([N+](=O)[O-])cc1N(CC(=O)NCCSc1ccc(C)cc1)S(C)(=O)=O	none
O=C(Cc1n[nH]c(=O)c2ccccc12)Nc1cccc(S(=O)(=O)N2CCCCCC2)c1	none
CC1=CC(=O)C=C/C1=C(/c1ccc(O)cc1C)c1ccccc1S(=O)(=O)O	Peg3 promoter 79

Screening results: PubChem, several laboratories
